Compound activity deposited in PubChem by several laboratories.
Compounds with a hit are over-represented: about 4.6% of the library has one in this group of screens.
SKKanGAS inh = S. pyogenes SKKanGAS growth inhibitors in kanamycin, primary screen, streptokinase expression inhibitor project, SKKanGAS strain, BacTiter-Glo luminescence; 300,000 compounds, 1.3% hits; 6 h; inhibition, % at 7.5 µM; AID 1662, 2009;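 active = mean replicate score, as percent of positive control median, at least 50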;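 also: strain carries kanamycin resistance gene driven by streptokinase promoter and grows in 40 µg/ml kanamycin; loss of luminescence reflects streptokinase promoter inhibition or plain growth inhibition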
TIM10 inh = growth inhibitors of isogenic TIM10 control yeast, primary screen, counter-screen for tim10-1 yeast inhibitor project, luminescence, uHTS | 330,000 compounds, 1.4% hits | inhibition, % at 10 µM | AID 463195, 2010 | S. cerevisiae TIM10 strain growth, BacTiter-Glo luminescence, 24 h;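 active = inhibition of 40% or more at the single tested concentration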;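 also: wild-type TIM10 isogenic control strain grown at permissive 25 °C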
tim10-1 inh = growth inhibitors of tim10-1 mutant yeast, primary screen, luminescence, uHTS; S. cerevisiae tim10-1 ts strain growth, BacTiter-Glo, 24 h; inhibition, % at 20 µM; 330,000 compounds, 2.2% hits; AID 463190, 2010;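 active = inhibition of at least 40%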;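 also: mutant grown at 25 °C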
tim23-1 inh = growth inhibitors of tim23-1 mutant yeast, primary screen, luminescence, uHTS. S. cerevisiae tim23-1 growth, BacTiter-Glo luminescence, 24 h. inhibition, % at 20 µM. 330,000 compounds, 1.3% hits;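 active = growth inhibition of the mutant yeast at or above 50%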;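 also: temperature-sensitive mutant grown at 25 °C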
NLRP3 yeast inh = NALP3 inflammasome inhibitors in reconstituted yeast, primary screen, luminescence, uHTS; Yeast reconstituted NLRP3/ASC/caspase-1, beta-gal luminescence, 24 h; AID 2825, 2010; inhibition, % at 10 µM; 330,000 compounds, 0.39% hits;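 active = inhibition of 50% or more; inactive = inhibition below 50%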
tim23-1 confirm = tim23-1 mutant yeast growth inhibitors, confirmation, luminescence, single concentration; inhibition, % at 20 µM; 4,400 compounds, 83% hits; S. cerevisiae tim23-1 growth, BacTiter-Glo luminescence, 24 h; shares compounds with tim23-1 inh;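 active = inhibition above about 39% in either of two replicate wells at 20 µM, limit read from the data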;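 also: temperature-sensitive tim23-1 mutant grown at 25 °C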
Each line names hits and unclear results; the compound was inactive in the other large screens (follow-up assays come after a bar, where shown).

O=C(Nc1nccs1)c1ccc(-c2ccccc2[N+](=O)[O-])o1	none
CCOc1ccc(NC(=O)c2cc(S(=O)(=O)N3CCOCC3)cn2C)cc1	none
CCCCCCCCCCCCCCCC(O)C(N)CO (centres undefined)	SKKanGAS inh 74.7, tim23-1 inh 52.1 | tim23-1 confirm 43.8
Clc1ccccc1-c1ccc2ncnc(NCc3cccs3)c2c1	tim23-1 inh 54.2 (no result: SKKanGAS inh) | tim23-1 confirm inactive
O=C(Nc1cccnc1Cl)c1cc2c(s1)-c1ccccc1OC2	none
CN(C)c1ccc(/C=N/NC(=O)c2ccc3c(c2)OCCO3)cc1	SKKanGAS inh inconclusive, tim23-1 inh 58 | tim23-1 confirm inactive
COc1ccccc1NC(=O)c1ccc(NC(=O)C2CC2C)cc1 (centres undefined)	tim23-1 inh 52 (no result: SKKanGAS inh) | tim23-1 confirm 48
CC(=O)Nc1cccc(C(=O)NNC(=O)c2n[nH]c(=O)c3ccccc23)c1	none (no result: SKKanGAS inh)
O=C/C=C/c1coc2ccc3ccccc3c2c1=O	none
Oc1ccc(/C=N/Nc2cccc(Cl)n2)c(O)c1	tim23-1 inh 56 | tim23-1 confirm 44
Cc1ccc(C(=O)CCC(=O)Nc2cc(C)ccn2)cc1	none (no result: SKKanGAS inh)
C[C@H](CO)N1C[C@H](C)[C@@H](CN(C)C)Oc2c(NS(=O)(=O)c3cn(C)cn3)cccc2C1=O	none (no result: SKKanGAS inh)
CCN(CC)c1ccc(C(=O)N/N=C/c2ccccc2OC(F)F)cc1	tim23-1 inh 56 | tim23-1 confirm 66
COC(=O)c1[nH]c2cc(OC)ccc2c1NC(=O)CCN1CCCC(C)(C)C1	tim23-1 inh 73.9 | tim23-1 confirm inactive
O=S(=O)(NCc1csc(-c2ccccc2)n1)c1ccc(Cl)s1	tim23-1 inh 53 | tim23-1 confirm 45
CSCCC(NC(=O)c1ccccc1)C(=O)OCC(=O)NCc1ccco1 (centres undefined)	none (no result: SKKanGAS inh)
CN(C)S(=O)(=O)NCC1CCCN(Cc2cc3ccccc3s2)C1 (centres undefined)	none (no result: TIM10 inh, tim10-1 inh, tim23-1 inh, NLRP3 yeast inh)
Clc1cccc(-c2ccc3ncnc(NCc4cccs4)c3c2)c1	tim23-1 inh 50.8 (no result: SKKanGAS inh) | tim23-1 confirm 40.2
COc1ccc(N(C)S(=O)(=O)c2cccc(C(=O)OCC(=O)N(C)c3ccccc3)c2)cc1	none (no result: SKKanGAS inh)
Cc1cc(=O)oc2c1c(C(F)(F)F)nn2-c1ccccc1	tim23-1 inh 50.2 | tim23-1 confirm 54.9
CCN=C1SC(CC(=O)Nc2sc3c(c2C#N)CCCC3)C(=O)N1CC (centres undefined)	none
Fc1ccccc1NC(=S)NCCc1ccc(Cl)cc1	tim23-1 inh 55 (no result: SKKanGAS inh) | tim23-1 confirm 55
COc1ccc2nc(NC3=NCCC3)sc2c1	none
CC1CCCN(CC(O)COc2ccc(S(=O)(=O)N3CCCC3)cc2[N+](=O)[O-])C1 (centres undefined)	none (no result: SKKanGAS inh)
C=CC[C@H](CC(=O)NCCO)C(=O)N[C@H](COC(=O)[C@H](CC=C)CC(=O)OC(C)(C)C)c1ccccc1	none (no result: SKKanGAS inh)
CCN(CC)c1ccc(/C=N/NC(=O)c2ccc3c(c2)OCCO3)cc1	tim23-1 inh 59 | tim23-1 confirm 57
CCOc1ccc(CCNC(=O)c2cccc(S(=O)(=O)N3CCCCC3)c2)cc1OCC	none
COc1ccc(S(=O)(=O)NCC(=O)N(CC2CCCO2)C(C(=O)NC2CCCC2)C(C)C)cc1 (centres undefined)	none
S=C(NCc1ccccn1)Nc1ccc(Cl)c(Cl)c1	tim23-1 inh 55.5 | tim23-1 confirm 46.3
COc1ccc(NC(=O)c2cc(S(=O)(=O)NCC3COc4ccccc4O3)ccc2F)cc1 (centres undefined)	tim23-1 inh 58 | tim23-1 confirm 65
CC(c1ccccc1)n1c(-c2cccs2)nc2c(c(=O)c3ccccc3n2C)c1=O (centres undefined)	tim23-1 inh 51 | tim23-1 confirm inactive
FC(F)(F)c1cccc(Sc2cc(C(F)(F)F)nc(-c3ccccn3)n2)c1	tim23-1 inh 51 | tim23-1 confirm 43
CCOC(=O)CC[C@H](NC(=O)Cn1cnc2c(NCc3ccccc3)ncnc21)C(=O)OCC	none (no result: SKKanGAS inh, NLRP3 yeast inh)
CCCCNC(=O)C(C1CCCCC1)N(CCN(C)C)C(=O)CCCN1C(=O)NC(c2ccc(-c3ccccc3)cc2)C(C(=O)OCc2ccccc2)=C1C (centres undefined)	tim23-1 inh 51 (no result: SKKanGAS inh, NLRP3 yeast inh) | tim23-1 confirm inactive
Cc1ccc(-n2c(-c3ccccc3)n[nH]c2=S)cc1	none
CCc1ccc(C(=O)CN2C(=O)NC3(CCCCCC3)C2=O)cc1	tim23-1 inh 50.6 (no result: SKKanGAS inh) | tim23-1 confirm inactive
COC(=O)CSc1nc2ccccc2o1	none
COC(=O)[C@]1(CC(C)C)N[C@H](c2ccc(-c3ccc(F)cc3)c(OC)c2)[C@@H]2C(=O)N(C)C(=O)[C@@H]21	none
O=C(CC1SC(=O)N(c2ccccc2)C1=O)Nc1ccccc1 (centres undefined)	none
Cc1ccccc1CC1CCN(CCCNC(=O)Nc2ccccc2)CC1	none
